Test results from PubChem BioAssay AID1508625 (Wald Lab, School of Medicine, Case Western Reserve …, 2021).

Assay: small molecules boosting NK-mediated OVCAR3 lysis – imaging, primary NK cells, calcein-AM imaging, primary screen (AID 1508625);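 also: compound given to NK cells 16 h before adding targets at 1.5 to 1 ratio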;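 as to z-score: more negative robust z means stronger NK killing of tumor cells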
Conditions: OVCAR3 lysis by primary NK cells, at 5 µM; z-score: measured here: robust Z-score, single-point normalisation

Structure (SMILES) | corrected activity, negative = more killing [%] | z-score
O=C(Nc1ccccc1C(=O)Nc1ccc(Br)cn1)c1ccccc1 | -6.2 | -2.34
O=c1cc(O)c2c(n1-c1ccccc1)CCCC2 | -7.04 | -2.18
COc1ccc(C(=O)Nc2ccc3oc(-c4ccccc4)nc3c2)cc1OC | -2.95 | -1.28
CC(=O)Oc1ccc(C(=O)Nc2nc3ccc4ccccc4c3s2)cc1 | -1.08 | -0.335
CCOc1ccccc1C(=O)Nc1ccc(S(=O)(=O)N2CCCCC2C)cc1 (stereo not given) | -4.3 | -1.33
COc1ccc(Cn2c(=S)[nH]c3cc(C(=O)N4CCCCC4)ccc3c2=O)cc1 | -8.39 | -2.67
COc1ccc(-c2n[nH]c(=S)o2)cc1 | -4.44 | -1.69
CC(C)(C)C1CCC(=O)C(C2(O)C(=O)Nc3ccc(Br)cc32)C1 (stereo not given) | -3.34 | -0.998
CCCCC1CC(CN2C(=O)NC(C)(C)C2=O)OC1=O (stereo not given) | -2.13 | -0.811
COc1cc2c(cc1NC(=O)C(C)c1ccc([N+](=O)[O-])cc1)oc1ccccc12 (stereo not given) | -2.25 | -1.25
COc1ccc(C(=O)N2N=C(C3CCCCC3)CC2(O)C(F)(F)F)cc1OC (stereo not given) | -5.29 | -1.58
c1cc2c(cc1Nc1nc(-c3ccc(C4CCCCC4)cc3)cs1)OCO2 | 0.134 | 0.0696
O=[N+]([O-])c1ccc2[nH]c3c(c2c1)CCCC3NC1Cc2ccccc2C1 (stereo not given) | 0.0593 | 0.0259
Cc1[nH]c2ccccc2c(=O)c1CN(C)Cc1ccccc1 | 0.566 | 0.175
CCCc1cc(=O)oc2cc3oc4c(c3cc12)CCCC4 | -1.47 | -0.438
COc1ccc(CNC(=O)CSc2nc3cc(Cl)ccc3s2)cc1 | -1.73 | -0.516
O=C(CSCc1ccccc1F)N1CCc2ccccc21 | -9.83 | -2.65
Cc1c(C(=O)NCc2cccs2)oc2ccc(S(=O)(=O)N3CCC(C)CC3)cc12 | -7.39 | -1.84
CCOc1cc(C2Nc3ccccc3NC3=C2C(=O)CC(C)(C)C3)ccc1OC(C)=O (stereo not given) | 0.693 | 0.309
C#CCN1C(=O)C(O)(CC(=O)c2cccc3ccccc23)c2ccccc21 (stereo not given) | -5.41 | -2.06
COc1ccc(-n2c(=S)[nH]c3cc(C(=O)O)ccc3c2=O)cc1 | -5.11 | -1.63
CCN(c1ccccc1C(=O)O)S(=O)(=O)c1cccc2nsnc12 | -4.09 | -1.22
CCOc1ccc2nc(SCC(=O)Nc3ccccc3C(=O)O)sc2c1 | -4.64 | -1.75
Cc1onc(-c2ccccc2)c1C(=O)Nc1cccc2c1C(=O)c1ccccc1C2=O | -2.48 | -1.02

Structure (SMILES) | corrected activity, negative = more killing [%] | z-score
O=C(c1ccc(Cn2c(=S)[nH]c3cc4c(cc3c2=O)OCO4)cc1)N1CCC(N2CCCCC2)CC1 | -3.36 | -0.889
CC(C)C(NC(=O)C12CC3CC(CC(C3)C1)C2)C(=O)NC1=NCCS1 (stereo not given) | 1.64 | 0.711
Cc1ccc(Cn2c3[n+](c4ccccc42)CC(O)CS3)cc1 (stereo not given) | -3 | -1.55
O=C(Nc1cccc(Br)c1)c1ccc2snnc2c1 | -3.91 | -1.17
Cc1ccc2cccnc2c1[N+](=O)[O-] | -3.53 | -0.744
Cc1cccc(C)c1OCCCCCCN1CCOCC1 | -1.15 | -0.473
O=C(c1nn2c(C(F)(F)F)cc(-c3ccco3)nc2c1Br)N1CCCCC1 | -4.92 | -1.85
CCOC(=O)c1c(-c2ccccc2)csc1NC(=O)CSc1nc2ccccc2o1 | 25.2 | 7.82
CC(C)NCCCCOc1ccccc1-c1ccccc1 | 1.68 | 0.626
CC(=O)N1CCc2[nH]c3ccccc3c2C1 | -1.79 | -0.676
O=C1CSc2ccc(S(=O)(=O)N3CCOCC3)cc2N1 | -4.98 | -1.34
COC(=O)c1cc(NC(=O)C2(S(=O)(=O)c3ccc(C)cc3)CC2)cc(C(=O)OC)c1 | -4.1 | -1.16
O=C(NCc1cccc(Cl)c1)c1ccc2c(=O)n(Cc3cccc(Br)c3)c(=S)[nH]c2c1 | -6.41 | -2.04
COc1ccc(-c2nocc2C(N)=O)cc1OC | -3.72 | -1.63
O=C(Nc1ccc(Br)cc1)c1ccccc1I | -1.25 | -0.444
CCOc1cc(C=c2sc3nc4ccccc4n3c2=O)ccc1O | -2.97 | -1.26
COc1cccc(NS(=O)(=O)c2ccc3c(c2)[C@H]2C=CC[C@H]2[C@@H](c2ccccc2Cl)N3)c1 | -8.83 | -2.64
O=C(NN=Cc1ccc(O)cc1)c1cc(-c2ccc3ccccc3c2)n[nH]1 | 0.541 | 0.236
Cc1cc(Cl)nc(Cl)c1C(=O)O | 0.175 | 0.0658
CCC(SC1=NCCS1)C(=O)Nc1ccc(S(N)(=O)=O)cc1 (stereo not given) | -2.81 | -1.06
CCOC(=O)C1=C(C)Nc2sc(C(=O)c3ccc(C)cc3)c(N)c2C1c1ccc(C(=O)OC)cc1 (stereo not given) | -4.02 | -1.2
CC1CCN(CCCCCOc2ccccc2Br)CC1 | -0.201 | -0.0828
Cc1ccc(C)c(Cn2cccc2C#N)c1 | -4.01 | -1.08
O=C1C2CCCCC2C(=O)N1c1cccc2ccccc12 (stereo not given) | -3.38 | -0.712

Structure (SMILES) | corrected activity, negative = more killing [%] | z-score
CCN(C(=O)c1c(-c2ccccc2)noc1C)C1CCCCC1 | -2.37 | -0.905
CCN(CC)c1cc(O)c2c(c1N)C(=O)c1ccccc1C2=O | -2.05 | -0.772
Cc1cccc(C)c1OCCNC(=O)c1cc2ccccc2o1 | -1.04 | -0.579
O=C(NCc1ccccn1)c1sc2cc([N+](=O)[O-])ccc2c1Cl | -2.44 | -0.775
CCOc1ccc(-c2cc(C(=O)NN=Cc3cccnc3)[nH]n2)cc1 | -4.91 | -2.15
COc1cc(C)c(NC(=O)c2ccccc2I)cc1C(C)C | -3.4 | -1.89
O=C(Nc1ccccc1Cl)c1cccc([N+](=O)[O-])c1 | -1.44 | -0.51
CCC(=O)NC(Nc1ccccc1Cl)(C(F)(F)F)C(F)(F)F | -0.701 | -0.276
O=C(NC(=S)NN1CCOCC1)c1ccc(Br)cc1 | -1.04 | -0.33
CN1CCc2c(sc3c2C(=O)NC(c2cccc(OCc4ccccc4)c2)N3)C1 (stereo not given) | -3.2 | -0.991
CN(C)c1ccc(C=C(C(=O)c2ccccc2)c2nc3ccccc3[nH]2)cc1 | -1.99 | -1.03
Cc1ccc(-c2nc3ccccc3c(C(=O)O)c2C)cc1 | -2.28 | -1.18
CCc1ccc(-n2c(CCC(=O)O)ccc2-c2ccc(F)cc2)cc1 | -1.11 | -0.331
COc1ccc(OC(C)C(=O)Nc2ccc(Br)cc2)cc1 (stereo not given) | -7.07 | -2.19
O=c1oc(-c2ccc(Oc3ccc([N+](=O)[O-])cc3)cc2)nc2ccccc12 | -1.57 | -0.62
CC1CCC2C(=O)N(c3ccc(N4CC5(C)CC4CC(C)(C)C5)c([N+](=O)[O-])c3)C(=O)C2C1 (stereo not given) | -1.82 | -0.661
COc1ccccc1Nc1ncc(C(=O)N2CCC(Cc3ccccc3)CC2)c2ccccc12 | -5.51 | -1.37
CCOC(=O)C1C(c2ccccc2)NC(=S)NC1(O)C(F)(F)F (stereo not given) | -1.39 | -0.43
CCOc1ccc(OCC(=O)NC(C)C)cc1 | -5.07 | -2.82
CC(=O)C1C(=O)CC(c2ccccc2)CC1=O (stereo not given) | -5.17 | -2.04
O=C(O)c1cc(Cl)ccc1NS(=O)(=O)c1ccc(Cl)cc1 | -1.75 | -0.369
CCSc1ccc(NC(=O)CC2c3ccccc3Oc3ccccc32)cc1 | -7.71 | -2.39
COC(=O)c1[nH]c(=O)c2ccccc2c1O | -4.14 | -1.63
Cc1c(NC(=O)COc2ccc(Oc3ccccc3)cc2)c(=O)n(-c2ccccc2)n1C | 1.22 | 0.434

Structure (SMILES) | corrected activity, negative = more killing [%] | z-score
O=C(CSc1nnc(-c2cccc(Br)c2)o1)c1ccc2c(c1)CCCC2 | -3.57 | -1.33
CCOc1ccc(NC(=O)C2c3ccccc3Oc3ccccc32)c([N+](=O)[O-])c1 | -0.899 | -0.37
O=c1[nH]c2ccc(N=Cc3ccc(-c4ccc([N+](=O)[O-])cc4)o3)cc2[nH]1 | -0.571 | -0.17
CCc1ccc(NC(=O)c2ccccc2NC(=O)c2cccc(OC)c2)cc1 | 1.91 | 1.06
COc1ccc(CN2C(=O)c3ccccc3C2C(=O)NCCCN2CC(C)CC(C)C2)cc1 (stereo not given) | -3.06 | -0.869
COc1ccc2cc3cc(C(=O)N(C)c4cc(C)ccc4C)oc3nc2c1 | -6.86 | -1.68
COc1ccc(Oc2c(C(F)(F)F)oc3cc(OC(=O)c4ccc(OC)c(OC)c4)ccc3c2=O)cc1 | -1.55 | -0.672
Cc1c(N=Cc2c[nH]c3ccccc23)cccc1[N+](=O)[O-] | -2.05 | -0.872
CC(=O)CC(O)(c1ccccc1)C(F)(F)F (stereo not given) | 0.173 | 0.0551
CC(C)c1ccc(NC(=O)C2c3ccccc3C(=O)N(C)C2c2cccs2)cc1 (stereo not given) | -7.64 | -1.9
CC1(C)NN=C(N)SC1=O | -0.451 | -0.14
Cc1ccc(-n2nc(C)c(C=Cc3onc(C)c3[N+](=O)[O-])c2C)cc1 | -6.18 | -1.84
O=C(Cc1ccccc1)Nc1ccc2oc(-c3ccc(I)cc3)nc2c1 | -1.02 | -0.361
O=C1C(=O)N(CO)C(c2ccccc2)C1=C(O)c1ccccc1 (stereo not given) | -3.26 | -1.23
CN(C(=O)Cn1ncc2c(=O)oc3ccccc3c21)c1ccc(Br)cc1 | -6.99 | -1.72
O=C1c2cccc([N+](=O)[O-])c2C(=O)N1C1C(=O)N(c2cccc(C(F)(F)F)c2)C1c1ccc(F)cc1 (stereo not given) | -1.05 | -0.327
Cc1onc(-c2ccccc2)c1C(=O)Nc1cccc(Br)c1 | -5.57 | -1.98
CCc1ccc(NS(=O)(=O)c2ccc3[nH]cc(C(=O)N(C)Cc4ccccc4)c(=O)c3c2)cc1 | -2.32 | -0.569
CC(=O)Nc1ccc(NC(=O)CC2OCC3CCCCN3C2=O)cc1 (stereo not given) | -5.1 | -1.95
Cc1ccc(-c2cc(C(=O)O)c3cc(Cl)ccc3n2)cc1C | -3.58 | -1.47
CCOC(=O)c1ccc2c(c1)[C@@H]1C=CC[C@@H]1[C@H](c1ccccc1C(F)(F)F)N2 | -3.03 | -0.905
c1ccc(CN2CCN(Cc3ccc4ccccc4c3)CC2)nc1 | -2.43 | -1.08
CCCCN(C)CCn1c(=S)[nH]c2cc3c(cc2c1=O)OCO3 | -6.47 | -1.71
